# Records with an inconclusive call do not appear. A number with no mark means an inactive call. Activity calls are given as the source filed them. The call rests on the fitted dose curve; in most records, active means well fitted cell-killing curve with a large enough effect; inconclusive means small, poorly fitted or top-dose-only effect; inactive means flat fitted curve, though single readings scatter.
# Assay: Quantitative highthroughput screen to assess conditional lethalithy of P12 Ichikawa cells grown in RPMI1640 with dialyzed fetal bovine serum (RPMI+ds) (AID 1963880); further: nearly all actives have a fitted effect of over 35% in size
# Settings: ATP luminescence, 48 h; Potency: P12-Ichikawa viability; series mostly up to 45.8 µM; viability: at the top concentration
# Description: Assay Provider: Jason Cantor Ph.D.
# Department of Biochemistry
# University of Wisconsin-Madison, Madison, WI, USA
# Chemical screening studies have identified drug sensitivities across hundreds of cancer cell lines but most putative therapeutics fail to translate. Discovery and development of drug candidates in models that more accurately reflect nutrient levels in human blood is a major challenge. Here we performed high-throughput screens in conventional versus Human Plasma-Like Medium (HPLM) to identify compounds that were "missed" when screening using the artificial culture condition. Sets of conditional anticancer compounds spanned phases of clinical development and included non-oncology drugs were assessed. […] We also traced conditional phenotypes for several chemotherapeutics to availability of HPLM-specific metabolites and confirmed others for compounds whose reported targets are encoded by nonessential genes. Our findings establish generalizable strategies for exploiting conditional lethality in HPLM to reveal therapeutic candidates and mechanisms of action in cancer cells.
# Described herein are the results of each viability screens against three cell lines: NOMO1 (an acute myeloid leukemia cell line); P12-Ichikawa (a T-cell acute lymphoblastic leukemia); and SEM (a B-cell ALL). Each assay was screened using 3 different cell culture media: homemade human plasma-Like medium with 10% dialyzed fetal bovine serum (HPLM+ds); RPMI1640 with 10% untreated FBS and 5mM glucose (RPMI+s); and RPMI1640 with 10% dialyzed fetal bovine serum and 5 mM glucose (RPMI+ds).
# PROTOCOL TABLE (as described by Inglese J, Shamu CE and Guy RK. 2007)
# SEQUENCE No. (e.g., 1, 2, 3, etc.); […] (e.g., Cells, Incubation, Reagent, etc.); VALUE and DESCRIPTION.
# 1; Cells; 5 uL; white, solid bottom 1536-well Greiner assay plate.
# 2; Compounds; 23 nL; Kalypsis pin tool (Wako USA) equipped with a 1536-well pin head to transfer to the assay plates.
# 3; Incubation; 48 hours; 37C incubation.
# 4; Reagent; 3 uL; CellTiter Glo (Promega).
# 5; Incubation; 5 min, room temperature
# 6; Detection; Luminescence, Viewlux PerkinElmer.
# NOTES (numbers refer to Sequence numbers above)
# 1. Briefly, 5 ul of cell reagent was dispensed using a Multidrop Combi Dispenser. The NOMO1 and SEM cells were plated at 500 cells/well and the P12-Ichikawa line at 1000 cells/well.
# 2. After seeding the cells, 23 nL of MIPE 4.1 library compounds (in DMSO) were added to each plate using a Kalypsys 1536 Pintool dispenser. Bortezomib at final concentration of […] and DMSO were added to each plate as positive and negative controls respectively. For each screen, MIPE 4.1 compounds were added over an eleven-point concentration range […] in 3-fold dilutions.
# 3. Each plate was covered with a stainless steel gasketed lid to prevent evaporation and incubated for 48 hour at 37C, 95% relative humidity, and 5% CO2.
# 4-5. Three microliter CellTilter-GloTM luminescent substrate mix (Promega) reagent was added to the assay plate and incubated at room temperature for 5 min.
# 6. The luminescence signal was measured using a ViewLux (PerkinElmer) multiplate reader with a 2 second exposure time per plate. Data for each compound were normalized as percent viability such that measurements for DMSO and the empty well controls in each plate were defined as 100% and 0%, respectively.
# Potency means the concentration at half of the fitted maximal effect.
Structure (SMILES),Potency,viability [%]
CCOc1cc2ncc(C#N)c(Nc3ccc(F)c(Cl)c3)c2cc1NC(=O)C=CCN(C)C,5.26 µM (active),
CN1CC(=O)NC1=NC(=O)Nc1cccc(Cl)c1,,100
CN[C@@H]1CN(c2ccc3c(=O)c(C(=O)O)cn(-c4nccs4)c3n2)C[C@@H]1OC,8.12 µM (active),
COc1ccc(CCN2CCN(CCCc3ccccc3)CC2)cc1OC,,99.1
O=C(NC(Cc1cc(=O)[nH]c2ccccc12)C(=O)O)c1ccc(Cl)cc1 (stereo not given),,109
Cc1cc(=O)oc2cc(O)ccc12,,107
Cc1cc(C(=O)N2CCN(c3cccc(Cl)c3)CC2)n(-c2ccccc2)n1,2.96 µM (active),
CCc1ccc(CCOc2ccc(CC3SC(=O)NC3=O)cc2)nc1 (stereo not given),,95.8
COc1cc(N2CCC(O)CC2)ccc1Nc1cc(Nc2ccccc2S(=O)(=O)C(C)C)c2cc[nH]c2n1,,98.3
N#CC(=C(O)c1ccc(Cl)cc1Cl)c1nc2cc(Cl)ccc2c(=O)[nH]1,,107
CN(C)CC=CC(=O)Nc1cc2c(Nc3ccc(F)c(Cl)c3)ncnc2cc1O[C@H]1CCOC1,2.35 µM (active),
NS(=O)(=O)c1cc2c(cc1Cl)NCNS2(=O)=O,,96.7
CN1[C@H]2CC[C@H]1CC(OC(=O)c1c[nH]c3ccccc13)C2 (stereo not given in full),,99.5
C[C@H](Cc1ccc(O)c(O)c1)[C@@H](C)Cc1ccc(O)c(O)c1,16.6 µM (active),
COc1cc2nc(N(C)CCCNC(=O)C3CCCO3)nc(N)c2cc1OC (stereo not given),,98.6
C[N+]1(C)[C@@H]2C[C@@H](OC(=O)C(O)(c3cccs3)c3cccs3)C[C@H]1[C@@H]1O[C@@H]12,,94.1
CN(C)CCN1C(=O)c2cccc3cc(N)cc(c23)C1=O,18.7 µM (active),
CCOC(=O)C1=C(N)Oc2ccc(Br)cc2C1C(C#N)C(=O)OCC (stereo not given),,93.3
O=C(c1ccc(F)cc1)C1CCN(CCn2c(=O)[nH]c3ccccc3c2=O)CC1,,98.3
CC(C)OC(=O)C(C)(C)Oc1ccc(C(=O)c2ccc(Cl)cc2)cc1,,96.9

Structure (SMILES),Potency,viability [%]
N[C@H]1CN(c2c(F)cc3c(=O)c(C(=O)O)cn(C4C[C@@H]4F)c3c2Cl)CC12CC2 (stereo not given in full),,107
COc1nc(C)cnc1NS(=O)(=O)c1cccnc1-c1ccc(-c2nnco2)cc1,,99.6
CC1=C(CC(=O)O)c2cc(F)ccc2C1=Cc1ccc(S(C)=O)cc1 (stereo not given),,101
COc1ccc(Nc2nccc(NCCO)n2)cc1,,95.5
CC(C)C[C@H](NC(=O)[C@@H](NC(=O)c1cccc(-c2ccccc2)n1)[C@@H](C)O)B(O)O,0.059 µM (active),
CCn1cc(C(=O)O)c(=O)c2cc(F)c(N3CCNC(C)C3)c(F)c21 (stereo not given),,100
O=C1NC(=O)C(c2cnc3ccccn23)=C1c1cn2c3c(cc(F)cc13)CN(C(=O)N1CCCCC1)CC2,5.88 µM (active),
CCCCCCCN(CC)CCCC(O)c1ccc(NS(C)(=O)=O)cc1 (stereo not given),18.7 µM (active),
COc1cc(Nc2ncc(F)c(Nc3ccc4c(n3)NC(=O)C(C)(C)O4)n2)cc(OC)c1OC,5.26 µM (active),
O=C(Nc1ccc(OC(F)(F)F)cc1)c1sccc1NCc1ccnc2ccccc12,2.35 µM (active),
C=CCn1c(=O)c2cnc(Nc3ccc(N4CCN(C)CC4)cc3)nc2n1-c1cccc(C(C)(C)O)n1,1.87 µM (active),
COc1ccc(Nc2cc(-c3cnc(N)nc3)nc(N3CCOCC3)n2)cn1,2.64 µM (active),
O=C1C[C@@H](c2ccc(O)cc2)Oc2cc(O)cc(O)c21,,97.1
NCc1ccc(OCCCc2sc(-c3ccc4c(c3)/C(=N/Nc3nc5ccccc5s3)CCC4)nc2C(=O)O)cc1,0.0093 µM (active),
C[C@](Cc1c[nH]c2ccccc12)(NC(=O)OC1C2CC3CC(C2)CC1C3)C(=O)NC[C@H](NC(=O)CCC(=O)O)c1ccccc1 (stereo not given in full),,98.3
COc1cc2c(Nc3ccc(Cl)c(Cl)c3F)ncnc2cc1OCC1C[C@@H]2CN(C)C[C@H]2C1,16.6 µM (active),
Cc1nc(NC(=O)N2CCC[C@@H]2C(N)=O)sc1-c1ccnc(C(C)(C)C(F)(F)F)c1,5.9 µM (active),
CC(C)C1CCC(C(=O)N[C@H](Cc2ccccc2)C(=O)O)CC1 (stereo not given in full),,102
O=C1Nc2ccc(I)cc2C1=Cc1cc(Br)c(O)c(Br)c1,,93
O=C1NC(=O)C(=Cc2ccc3c(c2)OC(F)(F)O3)S1,,81.1

# Source: PubChem BioAssay (NCATS)
